Reference: ChEMBL document CHEMBL1961873, “Compounds: GSK PKIS; Assays: Nanosyn kinase panel” (2012)
“And” between values parts separate entries of the source, which are not always exact repeats. Equal entries are not always repeated.

Columns and labels:
[1] = molecular target: T1, Serine/threonine-protein kinase Nek9 (Homo sapiens) (UniProt Q8TD19); details: at 1 µM;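 further: each value is a mean percent inhibition of NEK9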
T1 sequence (whole entry): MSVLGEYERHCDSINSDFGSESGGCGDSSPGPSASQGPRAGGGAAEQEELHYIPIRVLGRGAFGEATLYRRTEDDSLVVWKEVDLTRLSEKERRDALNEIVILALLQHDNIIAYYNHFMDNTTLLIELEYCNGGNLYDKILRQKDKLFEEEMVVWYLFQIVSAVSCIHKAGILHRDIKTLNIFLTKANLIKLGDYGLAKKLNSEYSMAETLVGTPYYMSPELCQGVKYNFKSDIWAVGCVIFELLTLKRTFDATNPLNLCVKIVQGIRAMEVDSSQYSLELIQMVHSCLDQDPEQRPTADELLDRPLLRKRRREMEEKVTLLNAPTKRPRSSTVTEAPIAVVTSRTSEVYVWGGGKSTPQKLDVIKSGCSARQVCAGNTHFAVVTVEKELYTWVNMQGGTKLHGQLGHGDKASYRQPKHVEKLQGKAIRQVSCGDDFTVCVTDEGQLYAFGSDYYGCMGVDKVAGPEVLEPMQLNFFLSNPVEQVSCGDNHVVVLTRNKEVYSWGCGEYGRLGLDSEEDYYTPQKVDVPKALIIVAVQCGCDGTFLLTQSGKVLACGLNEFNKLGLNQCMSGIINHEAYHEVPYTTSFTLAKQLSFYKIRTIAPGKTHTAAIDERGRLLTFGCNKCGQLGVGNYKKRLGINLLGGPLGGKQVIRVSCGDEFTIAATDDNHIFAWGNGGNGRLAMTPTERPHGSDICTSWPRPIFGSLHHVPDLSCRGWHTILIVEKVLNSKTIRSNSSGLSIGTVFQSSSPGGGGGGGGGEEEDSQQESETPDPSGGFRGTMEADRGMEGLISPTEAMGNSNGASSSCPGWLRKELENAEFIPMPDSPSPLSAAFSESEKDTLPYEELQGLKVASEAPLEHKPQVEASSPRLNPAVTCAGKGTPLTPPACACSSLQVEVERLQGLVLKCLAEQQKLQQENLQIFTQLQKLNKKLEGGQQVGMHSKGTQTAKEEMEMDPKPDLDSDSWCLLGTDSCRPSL

[2] = molecular target: Serine/threonine-protein kinase PLK1 (Homo sapiens) (UniProt P53350); details: at 0.1 µM
Sequence of Serine/threonine-protein kinase PLK1 (Homo sapiens) (P53350 whole entry): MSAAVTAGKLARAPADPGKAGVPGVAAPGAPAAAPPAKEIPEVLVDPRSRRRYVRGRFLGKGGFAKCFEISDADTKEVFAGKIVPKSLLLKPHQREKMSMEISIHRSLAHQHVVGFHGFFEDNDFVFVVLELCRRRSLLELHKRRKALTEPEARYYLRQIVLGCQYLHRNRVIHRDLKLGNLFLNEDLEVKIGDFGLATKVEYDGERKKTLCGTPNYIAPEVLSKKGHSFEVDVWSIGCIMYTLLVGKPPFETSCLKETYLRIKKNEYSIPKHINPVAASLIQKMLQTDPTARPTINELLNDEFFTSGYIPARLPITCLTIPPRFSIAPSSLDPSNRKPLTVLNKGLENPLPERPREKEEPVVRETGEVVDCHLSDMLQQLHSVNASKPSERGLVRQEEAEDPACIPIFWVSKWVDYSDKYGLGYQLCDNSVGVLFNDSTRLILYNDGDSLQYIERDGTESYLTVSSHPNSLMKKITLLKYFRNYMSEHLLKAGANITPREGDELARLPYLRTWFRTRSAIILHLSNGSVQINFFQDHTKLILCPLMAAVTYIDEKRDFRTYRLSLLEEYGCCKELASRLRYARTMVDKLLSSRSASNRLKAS

[3] = molecular target: Serine/threonine-protein kinase PLK1 (Homo sapiens) (UniProt P53350); details: at 1 µM
[4] = molecular target: T2, Dual specificity protein kinase TTK (Homo sapiens) (UniProt P33981); details: at 0.1 µM
T2 sequence (whole entry): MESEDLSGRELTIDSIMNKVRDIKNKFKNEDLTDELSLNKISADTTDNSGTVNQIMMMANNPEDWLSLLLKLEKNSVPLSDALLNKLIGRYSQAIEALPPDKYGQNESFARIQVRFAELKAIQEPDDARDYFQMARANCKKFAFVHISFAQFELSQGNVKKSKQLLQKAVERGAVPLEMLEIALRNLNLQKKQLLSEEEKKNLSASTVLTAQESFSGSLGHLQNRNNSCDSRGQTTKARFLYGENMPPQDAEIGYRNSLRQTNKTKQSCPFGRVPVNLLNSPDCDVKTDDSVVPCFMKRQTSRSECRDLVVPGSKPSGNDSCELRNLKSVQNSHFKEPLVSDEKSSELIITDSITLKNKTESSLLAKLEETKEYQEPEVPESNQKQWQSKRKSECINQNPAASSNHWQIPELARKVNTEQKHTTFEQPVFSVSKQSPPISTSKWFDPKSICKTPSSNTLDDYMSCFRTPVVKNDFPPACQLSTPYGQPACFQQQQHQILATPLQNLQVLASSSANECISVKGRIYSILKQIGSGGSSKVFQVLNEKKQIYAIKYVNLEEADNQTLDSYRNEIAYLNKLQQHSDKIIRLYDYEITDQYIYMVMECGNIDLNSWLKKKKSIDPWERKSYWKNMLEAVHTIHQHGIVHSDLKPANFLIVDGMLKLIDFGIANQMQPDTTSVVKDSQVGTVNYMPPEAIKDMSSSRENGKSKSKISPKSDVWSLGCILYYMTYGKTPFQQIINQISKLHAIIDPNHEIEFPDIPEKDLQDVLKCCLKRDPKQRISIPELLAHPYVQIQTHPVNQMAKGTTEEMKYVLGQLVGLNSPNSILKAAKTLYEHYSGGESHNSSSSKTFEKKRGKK

[5] = system: T3, Receptor-type tyrosine-protein kinase FLT3 (Homo sapiens), P36888 [D835Y]; details: at 1 µM
T3 sequence (whole entry): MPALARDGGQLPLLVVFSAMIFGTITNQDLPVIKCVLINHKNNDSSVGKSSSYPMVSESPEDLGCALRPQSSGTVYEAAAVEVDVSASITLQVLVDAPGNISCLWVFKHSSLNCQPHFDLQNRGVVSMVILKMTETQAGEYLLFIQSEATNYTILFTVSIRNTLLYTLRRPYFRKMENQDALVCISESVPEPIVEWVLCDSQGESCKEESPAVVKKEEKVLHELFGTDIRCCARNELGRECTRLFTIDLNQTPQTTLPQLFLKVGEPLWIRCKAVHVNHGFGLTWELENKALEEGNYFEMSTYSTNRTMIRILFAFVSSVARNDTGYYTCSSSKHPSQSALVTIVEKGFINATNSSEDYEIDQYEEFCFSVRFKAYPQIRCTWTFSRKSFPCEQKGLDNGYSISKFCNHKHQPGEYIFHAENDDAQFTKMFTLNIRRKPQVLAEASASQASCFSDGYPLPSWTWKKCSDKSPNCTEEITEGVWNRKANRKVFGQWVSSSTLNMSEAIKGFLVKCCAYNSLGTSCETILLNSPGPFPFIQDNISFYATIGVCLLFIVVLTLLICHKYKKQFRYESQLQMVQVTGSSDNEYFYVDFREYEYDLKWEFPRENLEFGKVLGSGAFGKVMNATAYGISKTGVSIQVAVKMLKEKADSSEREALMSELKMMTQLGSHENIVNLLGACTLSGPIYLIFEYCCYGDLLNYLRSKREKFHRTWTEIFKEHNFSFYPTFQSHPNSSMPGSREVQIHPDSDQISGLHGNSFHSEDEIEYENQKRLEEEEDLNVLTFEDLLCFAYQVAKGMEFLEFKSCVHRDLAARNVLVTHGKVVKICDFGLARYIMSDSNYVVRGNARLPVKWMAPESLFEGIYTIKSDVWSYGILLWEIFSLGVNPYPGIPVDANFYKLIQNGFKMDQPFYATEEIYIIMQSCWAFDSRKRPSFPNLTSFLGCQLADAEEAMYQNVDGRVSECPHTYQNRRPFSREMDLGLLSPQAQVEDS

[6] = molecular target: Vascular endothelial growth factor receptor 3 (Homo sapiens) (UniProt P35916); details: at 0.1 µM
Sequence of Vascular endothelial growth factor receptor 3 (Homo sapiens) (P35916 whole entry): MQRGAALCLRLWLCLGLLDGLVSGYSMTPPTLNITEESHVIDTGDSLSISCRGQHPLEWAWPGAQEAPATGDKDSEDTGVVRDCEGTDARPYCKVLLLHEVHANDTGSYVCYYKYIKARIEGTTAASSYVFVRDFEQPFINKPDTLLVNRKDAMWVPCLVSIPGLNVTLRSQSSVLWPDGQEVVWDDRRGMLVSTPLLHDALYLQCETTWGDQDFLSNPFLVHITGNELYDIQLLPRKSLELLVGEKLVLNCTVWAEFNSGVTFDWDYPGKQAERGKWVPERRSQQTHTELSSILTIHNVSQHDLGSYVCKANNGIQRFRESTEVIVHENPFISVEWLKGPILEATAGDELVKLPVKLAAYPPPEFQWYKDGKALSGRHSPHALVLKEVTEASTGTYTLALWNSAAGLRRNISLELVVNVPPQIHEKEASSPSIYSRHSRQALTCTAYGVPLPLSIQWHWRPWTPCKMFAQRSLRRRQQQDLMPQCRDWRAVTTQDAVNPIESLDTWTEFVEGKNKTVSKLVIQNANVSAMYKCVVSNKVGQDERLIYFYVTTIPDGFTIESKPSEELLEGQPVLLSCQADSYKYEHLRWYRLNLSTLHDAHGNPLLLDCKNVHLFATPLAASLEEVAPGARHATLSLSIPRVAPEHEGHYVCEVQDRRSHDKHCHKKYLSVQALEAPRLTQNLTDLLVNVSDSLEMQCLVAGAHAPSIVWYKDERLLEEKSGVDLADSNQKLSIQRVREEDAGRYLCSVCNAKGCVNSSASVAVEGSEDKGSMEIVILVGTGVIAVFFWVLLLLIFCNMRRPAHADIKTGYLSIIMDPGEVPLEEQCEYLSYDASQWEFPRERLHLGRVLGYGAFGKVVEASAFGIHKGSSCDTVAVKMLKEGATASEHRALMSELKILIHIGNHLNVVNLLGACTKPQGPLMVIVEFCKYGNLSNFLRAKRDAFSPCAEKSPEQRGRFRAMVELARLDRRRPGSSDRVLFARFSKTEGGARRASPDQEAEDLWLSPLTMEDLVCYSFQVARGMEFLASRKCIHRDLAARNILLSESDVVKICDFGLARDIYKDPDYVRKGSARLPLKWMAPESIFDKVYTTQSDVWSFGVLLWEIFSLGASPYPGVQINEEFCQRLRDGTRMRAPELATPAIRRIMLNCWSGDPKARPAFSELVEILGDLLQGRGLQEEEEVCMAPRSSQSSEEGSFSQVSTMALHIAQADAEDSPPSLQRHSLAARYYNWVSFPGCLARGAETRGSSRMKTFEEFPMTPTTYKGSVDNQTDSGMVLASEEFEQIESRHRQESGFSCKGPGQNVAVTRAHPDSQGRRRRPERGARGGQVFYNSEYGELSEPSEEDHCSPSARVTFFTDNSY

[7] = molecular target: Vascular endothelial growth factor receptor 3 (Homo sapiens) (UniProt P35916); details: at 1 µM
[8] = molecular target: Macrophage colony-stimulating factor 1 receptor (Homo sapiens) (UniProt P07333); details: at 0.1 µM
Sequence of Macrophage colony-stimulating factor 1 receptor (Homo sapiens) (P07333 whole entry): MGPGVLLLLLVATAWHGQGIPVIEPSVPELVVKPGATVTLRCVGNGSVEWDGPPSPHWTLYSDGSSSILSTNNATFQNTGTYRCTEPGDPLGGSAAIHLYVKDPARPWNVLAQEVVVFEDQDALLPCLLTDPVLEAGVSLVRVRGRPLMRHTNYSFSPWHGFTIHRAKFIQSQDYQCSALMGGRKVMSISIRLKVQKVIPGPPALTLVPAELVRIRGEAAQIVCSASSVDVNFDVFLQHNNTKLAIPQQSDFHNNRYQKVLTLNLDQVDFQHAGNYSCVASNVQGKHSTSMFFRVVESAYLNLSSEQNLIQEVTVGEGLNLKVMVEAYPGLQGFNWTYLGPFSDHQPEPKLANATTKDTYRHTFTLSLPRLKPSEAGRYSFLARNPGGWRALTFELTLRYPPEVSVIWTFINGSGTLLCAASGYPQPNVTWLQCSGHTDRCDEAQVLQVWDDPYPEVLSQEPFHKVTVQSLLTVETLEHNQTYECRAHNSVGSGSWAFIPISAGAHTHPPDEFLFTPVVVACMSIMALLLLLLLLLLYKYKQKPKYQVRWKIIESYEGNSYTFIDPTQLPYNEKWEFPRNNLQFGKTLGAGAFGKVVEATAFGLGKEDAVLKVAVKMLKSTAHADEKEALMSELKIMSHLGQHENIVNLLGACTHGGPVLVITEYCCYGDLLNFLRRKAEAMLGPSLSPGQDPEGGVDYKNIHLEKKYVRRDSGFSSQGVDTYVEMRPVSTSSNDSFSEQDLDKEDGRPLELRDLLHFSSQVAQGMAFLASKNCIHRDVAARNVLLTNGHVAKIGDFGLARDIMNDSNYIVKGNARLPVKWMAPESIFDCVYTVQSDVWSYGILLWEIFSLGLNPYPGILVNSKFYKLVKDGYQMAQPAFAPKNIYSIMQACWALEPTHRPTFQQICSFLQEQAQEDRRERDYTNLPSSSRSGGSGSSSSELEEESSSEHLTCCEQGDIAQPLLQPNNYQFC

[9] = molecular target: Macrophage colony-stimulating factor 1 receptor (Homo sapiens) (UniProt P07333); details: at 1 µM
[10] = molecular target: Tyrosine-protein kinase Fyn (Homo sapiens) (UniProt P06241); details: at 0.1 µM
Sequence of Tyrosine-protein kinase Fyn (Homo sapiens) (P06241 2-537 limits assumed): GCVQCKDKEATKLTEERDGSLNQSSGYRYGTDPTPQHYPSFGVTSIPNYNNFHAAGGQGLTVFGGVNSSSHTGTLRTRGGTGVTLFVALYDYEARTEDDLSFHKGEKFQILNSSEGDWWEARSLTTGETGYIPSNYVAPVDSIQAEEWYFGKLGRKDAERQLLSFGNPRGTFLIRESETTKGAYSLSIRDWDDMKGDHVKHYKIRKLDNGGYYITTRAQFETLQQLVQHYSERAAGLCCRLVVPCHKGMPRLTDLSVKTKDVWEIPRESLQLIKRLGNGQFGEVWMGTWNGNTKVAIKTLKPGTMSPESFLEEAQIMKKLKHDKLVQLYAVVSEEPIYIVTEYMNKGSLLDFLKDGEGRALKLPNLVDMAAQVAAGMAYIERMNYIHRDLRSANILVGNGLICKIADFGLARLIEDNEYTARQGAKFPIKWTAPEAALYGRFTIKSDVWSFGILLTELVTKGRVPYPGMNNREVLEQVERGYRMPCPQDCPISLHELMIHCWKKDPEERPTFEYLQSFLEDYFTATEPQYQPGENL

Row | Structure (SMILES) | inhibition [1] | inhibition [2] | inhibition [3] | inhibition [4] | inhibition [5] | inhibition [6] | inhibition [7] | inhibition [8] | inhibition [9] | inhibition [10]
1 | COC(=O)Nc1nc2ccc(Oc3ccc(NC(=O)Nc4cc(C(F)(F)F)ccc4F)cc3)cc2s1 | -3.04% | 1.23% | 0.38% | 0.59% | 13.5% | 10.4% | 52.8% | 2.52% | 39.1% | 6.49%
2 | CS(=O)(=O)Nc1ccc(-c2cc(-c3ccccc3)cc(C(N)=O)c2N)cc1 | 1.82% | 0.78% | 3.05% | 3.79% | -1.74% | 11.7% | 14.7% | 1.42% | 9.05% | 1.39%
3 | Cn1c(-c2nonc2N)nc2cnccc21 | 10.4% | 4.28% | 5.16% | 5.36% | 6.27% | 2.31% | -0.12% | -0.13% | 4.58% | 1.61%
4 | CC1(C)CC(n2cnc(-c3ccc(F)cc3)c2-c2ccnc(N)n2)CC(C)(C)N1 | 2.47% | 2.09% | 0.76% | -0.55% | 0.24% | 3.06% | 2.77% | 1.31% | 0.54% | 1.49%
5 | CS(=O)(=O)CCNCc1ccc(-c2ccc3ncnc(Nc4ccc(OCc5cccc(C(F)(F)F)c5)cc4)c3c2)o1 | 2.96% | 5.06% | 6.5% | 7.15% | 1.14% | 8.65% | 15.4% | 3.92% | 9.05% | 2.75%
6 | CCS(=O)(=O)c1ccc(OC)c(Nc2ncc(-c3cccc(C(C)=O)c3)o2)c1 | 3.45% | 2.42% | 2.98% | 5.81% | 87.2% | 10.7% | 47.3% | 10.2% | 34.7% | 26.4%
7 | c1ccc(-c2n[nH]cc2-c2ccnc(-c3ccc(OCCn4ccnc4)cc3)c2)nc1 | 2.33% | 1.2% | 2.17% | 3.26% | 5.27% | 5.33% | 16.4% | 2.61% | 11.8% | 2.86%
8 | COC(=O)Nc1nc2cc(Oc3ccc(NC(=O)Nc4ccccc4)cc3)ccc2[nH]1 | 6.76% | 2.19% | 4.22% | 6.44% | 2.44% | 1.7% | -0.36% | 11.4% | 21.8% | 0.67%
9 | CC1=C(C(=O)Nc2ccc3[nH]ncc3c2)C(c2ccc(F)cc2)N=C(c2ccc(C(F)(F)F)nc2)N1 (stereo not given) | -1.51% | 1.85% | 1.78% | 3.99% | 1.9% | 1.85% | 0.82% | 3.03% | 2.25% | 4.17%
10 | Fc1cccc(COc2ccc(Nc3ncncc3C#Cc3ccccc3)cc2Cl)c1 | 8.71% | 3.37% | 3.17% | 7.47% | -0.95% | 4.04% | 0.69% | 3.32% | 4.86% | 1.15%
11 | FC(F)(F)CNc1nccc(-c2cnn3ncccc23)n1 | 0.64% | 0.06% | 0.65% | 3.92% | 6% | 2.05% | 2.12% | -4.71% | 3.68% | 0.85%
12 | Cc1ccc(-c2cc3c(NC(=O)C4CC4)ncnc3o2)cc1 | 4.87% | 3.28% | 2.79% | 6.01% | 3.4% | 3.84% | 9.25% | 20.6% | 66.9% | 6.5%
13 | CN1CCN(Cc2ccc(-c3cc4ncnc(Nc5ccc(OCc6cccc(F)c6)c(Cl)c5)c4s3)o2)CC1 | 5.83% and 18% | 3.39% and 1.18% | 2.38% and 4.14% | 6.58% and 12.2% | -2.05% and 1.99% | 2.97% and 4.96% | 3.14% and 8.22% | 3.64% and 7.74% | 27.9% and 35.8% | 2.24% and 2.04%
14 | O=C(Nc1n[nH]c2nnc(-c3cccnc3)cc12)C1CC1 | 1.12% | -0.87% | 2.11% | 1.85% | -1.95% | 0.27% | 3.35% | -1.71% | 5.46% | 1.64%
15 | CNC(=O)c1ncccc1Nc1nc(Nc2cc3c(cc2OC)CCCN3C(=O)CN(C)C)nc2[nH]ccc12 | 8.8% | 79.8% | 92.8% | 12.8% | 2.75% | 2.84% | 2.27% | 7.05% | 3.9% | 1.75%
16 | COc1cccc(Nc2nccc(-c3cnn4ncccc34)n2)c1 | 26.1% | 3.48% | 21.3% | 4.85% | 52.3% | -0.16% | 30.2% | 50.4% | 90.9% | 1.46%
